# Measurements from PubChem BioAssay (NCATS).
# Unmarked numbers belong to inactive results. Active and inactive are the calls of the source. The call rests on the fitted dose curve; in most records, active means well fitted activation curve with a large enough effect; inconclusive means small, poorly fitted or top-dose-only effect; inactive means no such curve, though single readings can be large or run the other way.
# Biological target: Cytochrome P450 3A4 (Homo sapiens) (UniProt P08684)
# Assay: qHTS Assay for Activators of Cytochrome P450 3A4 (AID 885); further: nearly all actives have a fitted effect of over 65% in size
# Conditions: recombinant CYP3A4, Luciferin-PPXE luminescence, 60 min; series mostly up to 57.1 µM
# Outline: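 Signal was normalized against complete inhibition by 57 uM ketoconazole. The reaction used 20nM CYP3A4 with 25uM Luciferin-PPXE, 10-min compound preincubation and a 60-min NADPH-supported step at RT.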
# Sequence of Cytochrome P450 3A4 (Homo sapiens) (P08684 whole entry, looked up): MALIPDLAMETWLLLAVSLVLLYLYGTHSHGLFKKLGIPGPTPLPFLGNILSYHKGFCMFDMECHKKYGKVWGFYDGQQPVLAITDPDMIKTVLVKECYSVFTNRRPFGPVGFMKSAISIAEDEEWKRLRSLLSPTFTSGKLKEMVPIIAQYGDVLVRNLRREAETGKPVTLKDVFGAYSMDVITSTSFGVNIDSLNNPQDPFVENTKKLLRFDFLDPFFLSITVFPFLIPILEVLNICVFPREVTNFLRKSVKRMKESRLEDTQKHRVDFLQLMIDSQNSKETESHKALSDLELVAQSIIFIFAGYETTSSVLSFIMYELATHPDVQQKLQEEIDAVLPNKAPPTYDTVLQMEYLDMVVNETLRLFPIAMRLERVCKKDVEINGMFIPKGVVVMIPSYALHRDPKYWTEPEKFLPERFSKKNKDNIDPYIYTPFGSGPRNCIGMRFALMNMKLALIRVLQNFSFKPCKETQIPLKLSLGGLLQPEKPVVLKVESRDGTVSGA
SMILES,Potency,"activity change, positive = activation"
CC1(C(=O)NCCc2c[nH]c3ccccc23)C=CCN1C(=O)c1ccccc1 (stereo not drawn),inactive,–
C/C(CCC(=O)OC[C@@H]1O[C@H](C#Cc2ccccc2)C=C[C@@H]1Oc1ccc(C)cc1)=N/OC[C@@H](O)COCc1ccco1,–,-90.6% [at 11.4 µM]
CCN1C(=O)[C@H]2[C@H]3[C@H](O)[C@H](O)C/C(=N/O[C@@H](C)c4cc(-c5c(C)cc(C)cc5C)no4)[C@@H]3CC[C@@H]2C1=O,–,-72.9% [at 11.4 µM]
